Experimental findings from PubChem BioAssay AID372 (MTDP, 2006) are described below.

The whole screen tested about 100,000 compounds, of which about 770 (0.77%) were called active. Shown is part of a subset that was picked to be rich in actives. A number with no mark means an inactive call. No stated cut-off is given here; in the data, active means inhibition above about 50%; inactive means the rest.

This experiment deals with Gag-Pol polyprotein (Human immunodeficiency virus type 1 group M subtype B (isolate HXB2)) (UniProt P04585). Kind of experiment: RNase H inhibition, HIV 1 Gag Pol polyprotein, FRET biochemical assay, screening (AID 372). The following applies: HIV-1 RT RNase H, FRET RNA/DNA substrate fluorescence; at 10 µM; active compounds read high.
Take `COc1cc(C(=S)N2CCCCC2)cc(Br)c1O`: the inhibition (commonly how much of the control response was suppressed) was 37%.

In the case of `O=[N+]([O-])c1cc([N+](=O)[O-])c(N2CCN(c3ccccc3Cl)CC2)cc1Nc1ccc(Br)cc1`, the inhibition was 5%.

`O=C(CSc1nc2ccc(N3C(=O)c4ccccc4C3=O)cc2s1)c1ccc(F)cc1`: the inhibition is 43%.

Turning to `COc1ccc(C)cc1NC(=O)C(=O)NCc1ccc(C)cc1`, the inhibition is 5%.

Regarding `CCOC(=O)c1ccc(NC(=O)c2ccc([N+](=O)[O-])o2)cc1`, the inhibition was 50% (active).

Regarding `C=CCc1cccc2cc(C(=O)Nc3ccc(Cl)c(Cl)c3)c(=O)oc12`, the inhibition is 62% (active).

On to `COc1ccc(NC(=NCCc2ccccc2)SC2CC(=O)N(c3ccc(F)cc3)C2=O)cc1` (stereo unspecified), for which the inhibition was 9%.

Take `O=C(Nc1cc([N+](=O)[O-])ccc1F)c1ccc(-c2cc(Cl)ccc2Cl)o1`: the inhibition is 31%.

Regarding `CC(=O)NC(NC(=S)Nc1sc2c(c1C#N)CCCC2)C(Cl)(Cl)Cl` (stereo unspecified), the inhibition is 20%.

With `COc1ccc(C(=O)NC(=S)Nc2cc(-c3nc4ccccc4s3)ccc2C)cc1`, the inhibition is 1%.

Take `O=C(c1nn2c(C(F)(F)F)cc(-c3ccc(F)cc3)nc2c1Cl)N1CCOCC1`: the inhibition is 3%.

On to `COc1ccccc1/C=C(\C#N)C(N)=O`, for which the inhibition was 0%.

For `NC(=O)c1ccccc1NC(=O)c1sc2ccccc2c1Cl`, the inhibition is 0%.

In the case of `Cc1ccc2cccc(OS(=O)(=O)c3cc(Cl)ccc3C)c2n1`, the inhibition is 47%.

`O=c1[nH]c(=S)n(-c2ccccc2)c(O)c1/C=C1\C=Nc2ccccc21`: the inhibition was 56% (active).

As for `COc1ccc(Br)cc1C(=O)Nc1ccc(Cl)cn1`, the inhibition was 26%.

In the case of `COc1ccc(Cc2cnc(NC(=O)c3ccccc3Cl)s2)cc1`, the inhibition was 11%.

On to `CCOC(=O)CC1(c2ccccc2)SC(NC(C)=O)=NN1C(C)=O` (stereo unspecified), for which the inhibition is 0%.

For the compound `CC(c1ccccc1)C1CC(=O)N(c2ccc(F)cc2)C1=O` (stereo unspecified), the inhibition is 0%.

Regarding `CCOC(=O)C1=C(C)NC(=S)NC1c1ccc(Cl)c(Cl)c1` (stereo unspecified), the inhibition is 7%.

With `COc1ccc(C(=O)NC(=S)Nc2ccc3nn(-c4ccc(F)cc4)nc3c2)cc1[N+](=O)[O-]`, the inhibition is 38%.

`CCOc1cc(C(=S)N2CCOCC2)cc(Br)c1O`: the inhibition is 13%.

For `O=C(Nc1cccc(C(F)(F)F)c1)c1ccc(I)cc1`, the inhibition was 1%.

`CCCC1CCC(c2ccc(C(=O)CCN(C)C)cc2)CC1` (stereo unspecified): the inhibition is 25%.

Consider `NC(N)=N/N=C/c1ccccc1OS(=O)(=O)c1ccccc1`, for which the inhibition was 0%.

Turning to `COc1ccccc1C1NC(=S)NC(C)=C1C(C)=O` (stereo unspecified), the inhibition is 5%.

Regarding `Cc1cc(Br)ccc1N1C(=O)c2ccc(-c3nc4ccccc4c(=O)o3)cc2C1=O`, the inhibition is 59% (active).

On to `CCOC(=O)c1c(C)[nH]c(/C=C(/C#N)C(N)=NCc2ccccc2)c1O`, for which the inhibition was 11%.

In the case of `CCOc1ccccc1C(=O)Nc1cccc(OC)c1`, the inhibition was 11%.

As for `Cc1ccc(Sc2ccc(/C=C(\C#N)C(=O)NCc3ccccc3)o2)cc1`, the inhibition was 50% (active).

Take `CS(=O)(=O)N(Cc1ccc(C(=O)Nc2ccccc2C(=O)O)cc1)c1ccccc1`: the inhibition was 4%.

In the case of `COc1ccc(C(=O)NC(=S)Nc2cc(-c3nc4ccccc4s3)ccc2Cl)cc1`, the inhibition was 50% (active).

Turning to `CCOc1cccc(N2C(=O)NC(=O)/C(=C\c3cn(CC(=O)OC)c4ccccc34)C2=O)c1`, the inhibition was 0%.

In the case of `NS(=O)(=O)c1ccc2c(c1)C1C=CCC1C(c1ccc([N+](=O)[O-])cc1)N2` (stereo unspecified), the inhibition is 19%.

As for `CC(C)(C)C1=CC(C(C)(C)C)=C([N+](=O)[O-])C(=O)C1=O`, the inhibition is 6%.

In the case of `O=C(Nc1nc2ccc3ccccc3c2s1)c1ccc(Cl)cc1`, the inhibition is 54% (active).

With `O=C(N/N=C/c1cccc(/C=N/NC(=O)c2cccnc2)c1)c1cccnc1`, the inhibition is 0%.

As to `CCOc1ccc(C(=O)NC(=S)Nc2cc(-c3nc4cc(C)ccc4o3)ccc2Cl)cc1`, the inhibition was 60% (active).

`O=c1oc2ccc(O)c(-c3ccccc3Cl)c2s1`: the inhibition is 2%.

Regarding `O=C1c2ccc(Oc3ccc([N+](=O)[O-])cc3)cc2C(=O)N1c1nc2ccccc2s1`, the inhibition was 11%.

On to `O=C(Nc1cccc2ccccc12)/C(=C/c1ccccc1)c1ccccc1`, for which the inhibition was 28%.

For `CCOc1cc(/C=C2\SC(=S)N(/N=C/c3ccc(O)c(OCC)c3)C2=O)ccc1O`, the inhibition was 20%.

As for `CCOC(=O)c1sc(NC(=O)C2CC3CCC2C3)c(C(=O)OCC)c1C` (stereo unspecified), the inhibition is 10%.

In the case of `CCOc1ccc(C(=O)NC(=S)Nc2ccc3nn(-c4ccccc4)nc3c2)cc1[N+](=O)[O-]`, the inhibition is 18%.

Regarding `Cc1ccc(-c2nc3ccccc3s2)cc1NC(=O)c1cc(I)ccc1Cl`, the inhibition is 15%.

As to `O=C(O)c1ccc(Oc2ccc3c(c2)C(=O)N(c2ccc([N+](=O)[O-])cc2)C3=O)cc1`, the inhibition was 3%.

As to `CC(=O)Nc1cc(C(N)=O)c(Cl)cc1Cl`, the inhibition is 1%.

`O=C1S/C(=C/c2ccccc2)C(=O)N1CNc1ccc(I)cc1`: the inhibition was 3%.

In the case of `Cc1ccc(C2=CC(=O)N(c3cccc(C(F)(F)F)c3)C2=O)cc1`, the inhibition is 10%.

For the compound `O=C(Nc1nccs1)c1ccc(N2C(=O)c3cccc([N+](=O)[O-])c3C2=O)cc1`, the inhibition was 56% (active).

As for `O=C(/C=C/c1cccc2ccccc12)Nc1ccc(Nc2ccccc2)cc1`, the inhibition is 25%.

As to `COC(=O)C1=C(C)N(c2ccccc2F)C(=O)/C1=C\c1ccccc1F`, the inhibition was 5%.

As to `O=C(N/N=C/c1cc([N+](=O)[O-])ccc1Cl)c1ccc(O)cc1`, the inhibition is 10%.

Take `CCOc1ccc(C(=O)Nc2cccc(NC(=O)c3ccccc3Cl)c2)cc1`: the inhibition was 8%.

`Cc1cccc(NC(=O)/C(C#N)=C\c2cc(C)n(-c3ccc(C)c(C)c3)c2C)c1`: the inhibition is 10%.

Consider `O=[N+]([O-])c1cc(C=Nn2c(-c3ccc(Cl)cc3Cl)n[nH]c2=S)ccc1Cl`, for which the inhibition was 37%.

Consider `C=CCn1c(CCCN2C(=O)c3cccc4cccc(c34)C2=O)nnc1SC/C=C/c1ccccc1`, for which the inhibition is 8%.

In the case of `C(=NN1CCN(c2ccccn2)CC1)c1cccc(OCc2ccccc2)c1`, the inhibition is 0%.

As to `S=C(Nc1ccccc1)N1CCN(C(=S)Nc2ccccc2)CC1`, the inhibition is 9%.

Regarding `COc1cc(NC(=S)NC(=O)c2cccc(F)c2)ccc1NC(=O)c1cc2ccccc2o1`, the inhibition was 58% (active).

Take `O=C(Nc1ccc(S(=O)(=O)Nc2ncccn2)cc1)c1cccnc1`: the inhibition was 8%.

Regarding `Cc1ccccc1/C=C(/C#N)c1ccc([N+](=O)[O-])cc1`, the inhibition is 42%.

Regarding `COc1ccc([N+](=O)[O-])cc1N(CC(O)CN1CCCCC1)S(=O)(=O)c1ccc(C)cc1` (stereo unspecified), the inhibition was 12%.

Take `COc1ccc(C(=O)NC(=S)Nc2ccc3oc(-c4ccccc4Cl)nc3c2)cc1OC`: the inhibition is 14%.

Take `COc1ccc(C(=O)Nc2ccc3oc(-c4ccc(OC)c(Cl)c4)nc3c2)cc1Cl`: the inhibition is 30%.

Regarding `N#Cc1ccccc1COc1ccc(/C=C2/SC(=S)NC2=O)cc1Br`, the inhibition was 52% (active).

Take `O=C(Nc1ccc(-c2nc(-c3ccccc3)c3cc(NC(=O)c4cccs4)ccc3n2)cc1)c1cccs1`: the inhibition was 52% (active).

On to `COc1ccc2ccccc2c1/C=C1\C(=O)NC(=O)N(Cc2ccccc2)C1=O`, for which the inhibition was 40%.

Regarding `Cc1ccc2oc(-c3ccc(NC(=O)COc4ccc(Br)cc4)cc3)nc2c1`, the inhibition was 59% (active).

Take `COc1ccc(OC)c(NC(=O)C(=O)NCc2ccncc2)c1`: the inhibition is 26%.

In the case of `COc1ccc(C(=O)Nc2ccc(NC(=O)c3ccccc3)cc2)cc1[N+](=O)[O-]`, the inhibition was 23%.

Turning to `O=C(Nc1ccc2c(c1)C(=O)c1ccccc1C2=O)c1cccc(F)c1`, the inhibition is 49%.

As to `CC(C)COc1ccc(C(=O)Nc2ccc3oc(-c4ccncc4)nc3c2)cc1`, the inhibition was 1%.

Regarding `N#Cc1c(-c2cccc(Br)c2)c(C#N)c2nc3ccccc3n2c1N`, the inhibition is 9%.

For the compound `COc1ccc(/C=C2/SC(=O)N(CC(=O)Nc3ccc(C)c(C)c3)C2=O)cc1OC`, the inhibition was 22%.

In the case of `COc1cccc(C(=O)Nc2ccc(O)c(-c3nc4cc(C)ccc4o3)c2)c1`, the inhibition is 5%.

Turning to `COc1ccc(S(=O)(=O)N(CC(=O)NCc2ccccc2)Cc2ccccc2)cc1`, the inhibition is 10%.

Regarding `CCOC(=O)C1=c2s/c(=C\c3cccnc3)c(=O)n2C(N)=C(C#N)C1c1cccnc1` (stereo unspecified), the inhibition was 7%.

With `O=C(/C=C/c1cccc([N+](=O)[O-])c1)Nc1ccc(-c2nc3ccccc3o2)cc1`, the inhibition was 54% (active).

For the compound `CCCCN1C(=O)c2cccc3c(Cl)ccc1c23`, the inhibition is 44%.

With `O=C1C2C3C=CC(CC3)C2C(=O)N1/N=C/c1cccs1` (stereo unspecified), the inhibition is 56% (active).

Turning to `CCC1CCc2c(sc(N)c2C#N)C1` (stereo unspecified), the inhibition was 18%.

Consider `CCOc1ccc(/C=N/NC(=O)c2cc(-c3ccc4ccccc4c3)n[nH]2)cc1`, for which the inhibition is 14%.

As for `COc1ccc(N=C(C)c2cc(Cl)ccc2O)cc1`, the inhibition is 31%.

`Cc1ccc(NC(=O)/C=C/c2ccc3c(c2)OCO3)c(C)c1`: the inhibition is 10%.

As for `Cc1ccc(/C=C2\SC(=S)N(CCCC(=O)NCCc3ccccc3)C2=O)cc1`, the inhibition was 57% (active).

On to `Cc1cccc(OCC(=O)Nc2ccccc2C(C)C)c1C`, for which the inhibition was 8%.

In the case of `CC1=C(C(=O)OC2CCCCCCC2)C(c2ccccc2)NC(=O)N1` (stereo unspecified), the inhibition was 57% (active).

With `CCOC(=O)c1c(NC(=O)c2ccc(S(=O)(=O)N3CCCCCC3)cc2)sc2c1CCC2`, the inhibition was 6%.

In the case of `O=C(NC(=S)Nc1cc(-c2nc3ccccc3s2)ccc1Cl)c1ccccc1`, the inhibition was 37%.

For `Cc1ccc(Cl)cc1NC(=O)CN(CCc1ccccc1)S(=O)(=O)c1ccccc1`, the inhibition was 16%.
